Data: article PMC5540273 (PLoS ONE, 2017)

Tests used:
Settings in all cases: concentration: 1 μM, replicates: in singlicate; n = 1
ABL2 = test system: ABL2
ACVR1B = test system: ACVR1B
ACVR1 = test system: ACVR1
ACVR2A = test system: ACVR2A
ACVR2B = test system: ACVR2B
ACVRL1 = test system: ACVRL1
ADCK3 = test system: T1, ADCK3
T1 construct: gene CABC1

ADCK4 = test system: ADCK4
AKT1 = test system: AKT1
AKT2 = test system: AKT2
AKT3 = test system: AKT3
ALK = test system: ALK
AMPK-alpha1 = test system: T2, AMPK-alpha1
T2 construct: gene PRKAA1

AMPK-alpha2 = test system: T3, AMPK-alpha2
T3 construct: gene PRKAA2

ANKK1 = test system: ANKK1
ARK5 = test system: T4, ARK5
T4 construct: gene NUAK1

ASK1 = test system: T5, ASK1
T5 construct: gene MAP3K5

ASK2 = test system: T6, ASK2
T6 construct: gene MAP3K6

AURKA = test system: AURKA
AURKB = test system: AURKB
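Further: KINOMEscan kinase panel screen.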

Row | SMILES | %Inh (ABL2) | %Inh (ACVR1B) | %Inh (ACVR1) | %Inh (ACVR2A) | %Inh (ACVR2B) | %Inh (ACVRL1) | %Inh (ADCK3) | %Inh (ADCK4) | %Inh (AKT1) | %Inh (AKT2) | %Inh (AKT3) | %Inh (ALK) | %Inh (AMPK-alpha1) | %Inh (AMPK-alpha2) | %Inh (ANKK1) | %Inh (ARK5) | %Inh (ASK1) | %Inh (ASK2) | %Inh (AURKA) | %Inh (AURKB)
1 | Cc1ccc(NC(=O)c2cccc(C#N)c2)cc1-c1ccc(C(=O)Nc2ccncc2)cc1 [GSK1398463] | 54% | 0% | 18% | 0% | 0% | 2% | 18% | 6% | 0% | 0% | 0% | 31% | 0% | 15% | 0% | 33% | 3% | 8% | 7% | 12%
2 | Nc1nc(-c2ccc3c(N)n[nH]c3c2)cc(N2CCC[C@@H](C(=O)Nc3ccccc3)C2)n1.O=C(O)C(F)(F)F.O=C(O)C(F)(F)F [GSK2288359] | 0% | 0% | 0% | 0% | 0% | 0% | 0% | 11% | 0% | 7% | 0% | 5% | 9% | 26% | 12% | 0% | 1% | 0% | – | 0%
3 | CCc1nc(-c2cccc(C)c2)c(-c2ccnc(NC(=O)c3ccccc3)c2)s1 | 27% | 12% | 0% | 0% | 0% | 0% | 17% | 20% | 0% | 13% | 0% | 27% | 16% | 1% | 0% | 0% | 9% | 0% | 17% | 6%
4 | O=C(NCCCN1CCCC1=O)c1cnc(NCc2cc(Cl)ccc2Cl)nc1NC1CCNCC1 | 0% | 0% | 0% | 0% | 0% | 0% | 9% | 0% | 0% | 0% | 0% | 21% | 18% | 17% | 0% | 0% | 0% | 0% | 0% | 0%
5 | COc1ccc(Nc2nccc(N3CCC(NC(=O)c4cccc(NC(C)=O)c4)C3)n2)cc1 (stereo not drawn) [GSK1379732] | 0% | 0% | 6% | 0% | 0% | 2% | 8% | 36% | 0% | 14% | 23% | 0% | 5% | 0% | 11% | 9% | 0% | 1% | 16% | 1%
6 | Cc1ccc(C)c(NC(=O)NCCNc2ccnc(Nc3ccc(F)cc3)n2)c1 [GSK1379878] | 0% | 0% | 0% | 0% | 0% | 0% | 0% | 10% | 0% | 0% | 0% | 2% | 10% | 0% | 5% | 0% | 0% | 0% | 7% | 0%
7 | CNc1nccc(-c2c(-c3ccc(F)cc3)ncn2CCCN2CCOCC2)n1 [SB-222516] | 12% | 19% | 8% | 4% | 4% | 15% | 1% | 0% | 18% | 0% | 14% | 12% | 0% | 9% | 39% | 0% | 9% | 12% | 0% | 11%
8 | N#Cc1ccc(Oc2ccc(Nc3ncnc4cc[nH]c34)cc2Cl)cc1 | 12% | 15% | 1% | 27% | 25% | 6% | 13% | 8% | 0% | 0% | 0% | 0% | 17% | 15% | 28% | 10% | 18% | 0% | 11% | 16%
9 | Nc1n[nH]c2nnc(-c3ccccc3)cc12 [SB-517389] | 13% | 0% | 16% | 0% | 4% | 0% | 6% | 16% | 0% | 13% | 0% | 29% | 0% | 16% | 0% | 1% | 61% | 0% | 13% | 32%
10 | COc1ccc(NC(=O)c2ccc(-c3cc(-c4nnc(C)o4)ccc3C)cc2)cc1 [GW595885] | 16% | 0% | 0% | 0% | 5% | 0% | 0% | 28% | 0% | 0% | 0% | 36% | 0% | 14% | 0% | 0% | 10% | 15% | 0% | 26%
11 | FC(F)(F)c1ccc(-c2nn3ncccc3c2-c2ccnc(Nc3cccc(C(F)(F)F)c3)n2)cc1 [GW828205] | 16% | 24% | 0% | 6% | 19% | 10% | 23% | 0% | 0% | 0% | 15% | 0% | 12% | 0% | 0% | 6% | 0% | 0% | 0% | 14%
